# In PubChem BioAssay AID1347417 (National Center for Advancing Translational Sciences (NCATS), 2020):
# Screen size: about 120,000 compounds; about 5,300 (4.4%) were called active. Where a call stands in place of a potency, no number is given. Inconclusive results (about 22%) are left out. This is one part of a sample in which actives are shown more often than they occur. Unmarked numbers belong to inactive results. Calls come from the whole dose curve; as a rule, active = well fitted inhibition curve with a large enough effect; inconclusive = small, poorly fitted or top-dose-only effect; inactive = no such curve, though single readings can be large or run the other way.
# Assay: qHTS Primary assay for Inhibitors of Plasmodium falciparum Dd2 growth in vitro; note: nearly all actives have a fitted effect of over 65% in size
# Conditions: P. falciparum Dd2 growth, SYBR Green, 72 h; series mostly up to 28.9 µM
# Description: Malaria, a parasitic disease spread to humans through the bite of a Plasmodium infected Anopheles mosquito, continues to be a global health burden affecting millions of people, with an estimated 228 million cases and 405,000 deaths in 2018. Concerns about safety and limitations of current antimalarial treatments strongly emphasize the need to develop new therapeutic options. The scarce number of chemotypes and validated drug targets with efficacy against the liver stage, have hindered development of new antimalarials. To address this, a chemoprophylactic drug discovery effort was conducted through a combined phenotypic high-throughput asexual blood stage and liver stage screen, providing a robust foundation to identify liver-stage active lead chemotypes. Compounds were initially screened against Plasmodium falciparum Dd2 strain parasites using a in vitro SYBRGreen-1 based 72 hr proliferation assay to identify novel chemotypes to advance to liver stage assays. NIH/NCATS Early Translation Branch Assay Submitter (PI): Anton Simeonov Ph.D.
# Malaria-vivax Assay Protocol: PROTOCOL TABLE (as described by Inglese et al., 2007) SEQUENCE No. (e.g., 1, 2, 3, etc.); […] (e.g., Cells, Incubation, Reagent, etc.); VALUE; DESCRIPTION SEQUENCE, Parameter, Description 1; Reagent; 3 uL complete malaria growth medium, 1536 TC treated Black clear bottom plate 2; Controls; 23 nL positive control artesunate (300 nM final) to column 1; Neutral control DMSO to columns 2-4 3; Compound; 23 nL of compounds in dose response concentration (29 uM to 0.5 nM final) 4; Reagent; 5 uL malaria infected red blood cells (2.5% hematocrit final, 0.3% parasitemia 5; Time; 72 hours at 37C (5% O2, 5% CO2, 90% N2; 95% Rh) 6; Reagent; 2 uL lysis buffer/SYBRGreen-1, 25 sec shake immediately following dispense 7; Time; ~16 hours at 37C (5% O2, 5% CO2, 90% N2; 95% Rh) 8; Detector; EnVision (PerkinElmer) bottom read at 485/14nm excitation and 535/25 nm emission NOTES (numbers refer to sequence above): 1; Complete Malaria Growth Media: 1X RPMI-1640 w/L-glutamine, 5.5g/L Albumax II, 367 uM Hypoxanthine, 25 mM HEPES, 0.25% Sodium Bicarbonate, 35 uM Gentamicin sulfate 2; Controls were added using the Kalypsis Pintool (Wako USA) equipped with 1536 pinhead 3; Compounds were added in a 7-point, titration with a high final concentration of 29 uM by Pintool from seven inter-plate titrations of library plates and two DMSO control plates at the beginning and end (see Yasgar et al., 2008). 4; Red blood cells infected with Plasmodium falciparum Dd2 parasites were used. 6; Lysis buffer: 20 mM Tris-HCl, 10 mM EDTA, 0.16% Saponin, 1.6% Triton-X, 10X SYBR Green. REFERENCE: Inglese J, Shamu CE, Guy RK. 2007. Reporting data from high-throughput screening of small-molecule libraries. Nat Chem Biol. doi:10.1038/nchembio0807-438 Yasgar A, Shinn P, Jadhav A, Auld D, Michael S, Zheng W, Austin CP, Inglese J, Simeonov A. 2008. Compound Management for Quantitative High-Throughput Screening. J Lab Autom 13:79-89. doi:10.1016/j.jala.2007.12.004
# Potency is the fitted concentration of half-maximal effect.
SMILES,Potency,"activity, negative = inhibition"
COc1ccc(-c2noc([C@@H]3CCCN3C(=O)CCc3ccccc3)n2)cc1,inactive,–
CC(C)(C)CC(=O)N1CC[C@@H](CC(=O)O)[C@@H](CCN2CCN(c3ccc(F)cc3)CC2)C1,inactive,–
O=C(c1cccc(Cl)c1)N1CCC2(CC1)NCc1ccccc1NC2=O,inactive,–
CCNC(=O)c1c(C)oc2c1CN(C(=O)CCc1ccccc1)CC2,inactive,–
COc1ccc(-c2cc(N3CCCN(C(=O)c4ccc(OC)cc4C)CC3)n[nH]2)cc1,inactive,–
O=C(Cn1cccc1-c1nc(-c2ccc(F)cc2)no1)Nc1cc(F)cc(F)c1,inactive,–
O=C(Cc1ccc(F)cc1)N1CCCC(c2nn(-c3ccc(Cl)cc3)c(=O)[nH]2)C1 (stereo unspecified),inactive,–
Cn1cc(CC(=O)N2CCCc3ncc(C(=O)NCc4ccc(F)cc4)cc32)c2ccccc21,inactive,–
CCOC(=O)c1[nH]ncc1CN1CCCC(Cc2ccc(F)cc2F)(C(=O)OCC)C1 (stereo unspecified),inactive,–
COc1ccc(-c2[nH]nc3ncc(-c4ccccc4)nc23)c(C)c1,inactive,–
COc1ccccc1CN1CCC(CNC(=O)c2cnn(-c3ccccc3Cl)c2C2CCN(C(=O)OC(C)(C)C)CC2)CC1,2.51 µM (active),–
CN1CCC2(C1)CN(CC1CCOCC1)c1ccc(C(=O)NCCCn3ccnc3)cc12 (stereo unspecified),inactive,–
Cc1nn2c(c1-c1ccnn1C(C)C)N(CC1CCOCC1)CCC2,–,-17% [at 44.1 µM]
Cc1oc(-c2cccs2)nc1CN1CCOC(Cc2ccccc2)C1 (stereo unspecified),inactive,–
CCC(C)N1CCN(C(=O)CCc2ccc3c(c2)CN(C(=O)C2CC2)CCO3)CC1 (stereo unspecified),inactive,–
CCCCCC(=O)Nc1nc2c(s1)C[C@@H]1[C@](C)(CO)[C@H](O)CC[C@@]1(C)[C@@H]2CC(=O)N1CCC(C(N)=O)CC1,inactive,–
COc1ccccc1CNC(=O)CCn1c(=O)c2ccccc2n(CC(=O)Nc2cccc(Cl)c2)c1=O,inactive,–
COc1ccc(C(=O)N2[C@@H]3CC[C@H]2CC(NC(=O)c2ccncc2)C3)cc1OC (stereo partly specified),inactive,–
N#Cc1cccc(CN2CCC(C3=NC(O)c4cc(F)ccc4N3)CC2)c1 (stereo unspecified),inactive,–
COc1ccc(CCNC(=O)c2ccc3c(c2)nc(C)n3-c2ccc(Br)cc2)cc1OC,inactive,–
CN1CC2(CCN(C(=O)c3n[nH]c(=O)c4ccccc34)CC2)CC1C(=O)N1CCOCC1 (stereo unspecified),inactive,–
CC1=C[C@@H](CN(CC2CC2)CC2CC2)[C@H](C(C)C)C[C@H]1Cc1nc2c(C)cccc2[nH]1,7.08 µM (active),–
CCN(CCCNC(=O)c1nnn2cc(-c3ccccc3)[nH]c(=O)c12)c1ccccc1,8.91 µM (active),–

SMILES,Potency,"activity, negative = inhibition"
Cc1ccccc1CSc1nc(-c2ccccc2)nc2c1Cc1c(CO)cnc(C)c1O2,3.98 µM (active),–
Cc1ccc(C2(O)CCN(C(=O)c3ccccc3-c3nn[nH]n3)CC2)nc1,inactive,–
CCOc1ccccc1N(CC)C(=O)Nc1cn(C)c(=O)c2ccccc12,inactive,–
CCn1nccc1C(=O)N1CCCC(c2nc(-c3cccnc3)no2)CCNC(=O)CC1 (stereo unspecified),inactive,–
O=C(NCc1cccnc1)c1nc(-c2ccc(Cl)nc2)c2cnccn12,inactive,–
COCC(=O)NC1CCC12CCN(S(=O)(=O)c1c(C)noc1C)CC2 (stereo unspecified),inactive,–
CCOC(=O)c1ccc(N2C(=O)c3n[nH]c(C)c3C2c2ccc(O)c(OC)c2)cc1 (stereo unspecified),inactive,–
O=C1CC(c2ccccc2)N(C(=O)CNC(=O)c2cnccn2)CCCCCCN1 (stereo unspecified),inactive,–
CNc1ccc(OC2CCN(C(=O)NCCc3ccccc3)CC2)nc1,inactive,–
O=C(C1CCCC1)N1Cc2ccccc2CC2(CCCCN2CC2CCNCC2)C1 (stereo unspecified),5.01 µM (active),–
COc1ccc(CNC(=O)c2ccc3c(O)c(S(=O)(=O)c4ccccc4)c(=O)[nH]c3c2)cc1,inactive,–
CCOc1cccc2cc(-c3cn4c(n3)sc3cc(C)ccc34)c(=O)oc12,inactive,–
Oc1ccc(-c2nc(C3CC3)nc3c2CN(Cc2ccc(F)cc2)CC3)cc1,5.62 µM (active),–
COc1ccc(-c2nc(C)nc3c2CN([S+](=O)([O-])c2onc(C)c2C)CC3)cc1,inactive,–
CN1C(=O)c2[nH]nc(-c3ccc(F)cc3)c2C1c1ccccn1 (stereo unspecified),inactive,–
Nc1nc2c(s1)C(c1ccccc1)CC(=O)N2 (stereo unspecified),inactive,–
Oc1ccccc1CN1CCOC[C@H]1c1ncc(-c2ccc(C(F)(F)F)cc2)[nH]1,1.26 µM (active),–
COc1ccc(OCc2nc(C)c(CCO)c(=O)n2CC(=O)Nc2ccccc2C)cc1,inactive,–
COc1ccccc1N1CCN(c2ncnc3onc(-c4ccc(F)cc4)c23)CC1,inactive,–
Cc1ccc(C(=O)Nc2ccc3[nH]c(=O)c(=O)[nH]c3c2)cc1,inactive,–
COc1ccccc1N1CCN(S(=O)(=O)CCNC(=O)COc2ccc(F)cc2)CC1,inactive,–
COc1ccc2[nH]c3c(c2c1)CCN(C)C31CCN(C(=O)c2ccoc2)CC1,inactive,–
COc1ccc(CCNC(=O)c2ccc(-n3c(C)cc4c3CCCC4)cc2)cc1OC,11.2 µM (active),–
